# Test results published in the supplement of paper PMC6555819.
# How the values were obtained:
# Assay in all cases: PBM binding z-score (relative to random genomic background probes); higher = stronger binding; sequences stand for … in GC…GCGATTGACAGCGTAGAATGAAGG
# [1] = tested on: FXR:RXRa (NR concentration 270 nM, RXRa partner concentration 90 nM)
# In short: (§1)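 Random background probes are the reference for binding z-scores. These scores derive from regression-normalized fluorescence on custom Agilent 4×180K protein-binding microarrays incubated 1 h with ligand-free nuclear receptor dimers. Binding was detected with antibodies against each partner (one per run).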
# [2] = tested on: LXRa:RXRa (NR concentration 270 nM, RXRa partner concentration 90 nM)
# In short: as §1
# [3] = tested on: LXRa homodimer (NR concentration 270 nM)
# In short: as §1
# [4] = tested on: LXRb:RXRa (NR concentration 270 nM, RXRa partner concentration 90 nM)
# In short: as §1
# [5] = tested on: LXRb homodimer (NR concentration 270 nM)
# In short: as §1
# [6] = tested on: PPARa:RXRa (NR concentration 270 nM, RXRa partner concentration 90 nM)
# In short: as §1
# [7] = tested on: PPARg:RXRa (NR concentration 180 nM, RXRa partner concentration 90 nM)
# In short: as §1
# [8] = tested on: PPARg:RXRa 270nM:90nM, anti-RXR (NR concentration 270 nM, RXRa partner concentration 90 nM)
# In short: as §1
# [9] = tested on: PPARg:RXRa 30nM:10nM, anti-RXR (NR concentration 30 nM, RXRa partner concentration 10 nM)
# In short: as §1
# [10] = tested on: PPARg:RXRa 90nM:30nM, anti-RXR (NR concentration 90 nM, RXRa partner concentration 30 nM)
# In short: as §1
# [11] = tested on: PPARg:RXRa DBDmut IVT, anti-RXR (DBD mutation: RXRa K156A/R161A, NR concentration 270 nM, RXRa partner concentration 90 nM)
# In short: as §1
# [12] = tested on: PPARg:RXRa IVT, anti-PPARg (NR concentration 270 nM, RXRa partner concentration 90 nM)
# In short: as §1
# [13] = tested on: PPARg DBDmut:RXRa IVT, anti-PPARg (DBD mutation: PPARg1 K132A/R137A, NR concentration 270 nM, RXRa partner concentration 90 nM)
# In short: as §1
# [14] = tested on: PPARg DBDmut IVT, anti-PPARg (DBD mutation: PPARg1 K132A/R137A, NR concentration 270 nM)
# In short: as §1
# [15] = tested on: PPARg homodimer (NR concentration 180 nM)
# In short: as §1
# [16] = tested on: PXR:RXRa (NR concentration 270 nM, RXRa partner concentration 90 nM)
# In short: as §1
# [17] = tested on: PXR homodimer (NR concentration 270 nM)
# In short: as §1
# [18] = tested on: RARa:RXR (NR concentration 270 nM, RXRa partner concentration 90 nM)
# In short: as §1
# [19] = tested on: RARa homodimer (NR concentration 270 nM)
# In short: as §1
# [20] = tested on: RARb:RXRa (NR concentration 270 nM, RXRa partner concentration 90 nM)
# In short: as §1
Sequence,PBM binding z-score [1],PBM binding z-score [2],PBM binding z-score [3],PBM binding z-score [4],PBM binding z-score [5],PBM binding z-score [6],PBM binding z-score [7],PBM binding z-score [8],PBM binding z-score [9],PBM binding z-score [10],PBM binding z-score [11],PBM binding z-score [12],PBM binding z-score [13],PBM binding z-score [14],PBM binding z-score [15],PBM binding z-score [16],PBM binding z-score [17],PBM binding z-score [18],PBM binding z-score [19],PBM binding z-score [20]
CCAGACAGGTGATAGGTAACTCAGTCTGGTACGC,-0.225,-0.0796,-0.151,-0.0572,-0.589,0.765,1.82,2.56,0.858,1.92,0.575,0.559,-0.871,0.0703,0.624,-0.293,-0.225,0.152,0.246,0.0928
TCGAGTAGGTTAGGTGCATTCAGAATGGCGTCGA,-0.264,-0.0402,-0.55,0.172,-1.05,0.236,-0.209,0.709,0.736,0.505,1.94,1.03,-0.609,-0.486,-0.132,0.0438,0.333,-0.0756,-0.18,0.175
TTGAGTAGGTTACCAATGGGGCATTCAGCTTTCT,0.0857,1.41,-0.22,1.21,-0.0643,1.36,1.23,1.9,1.01,1.5,4.77,4.38,0.923,0.772,0.846,0.242,-0.056,0.279,0.0397,1.19
CACGAAAGGTCGGTTGAGGTGAGTATACGGATAA,2.53,2.25,0.0219,1.7,0.387,3,0.823,1.36,0.246,0.906,0.197,1.19,1.19,0.977,1.22,3.42,0.224,2.96,0.255,3.18
GCGACTGGGGCAAAGCAGGTTGCCATAAGGTTGG,-0.377,-0.798,-0.715,-0.849,-1.26,0.461,0.599,1.15,-0.358,0.243,4.34,3.1,-0.486,-0.871,-0.00419,-0.373,-0.521,-0.163,-0.719,0.412
CCTACTGGGCCAAAAAGGTCCTTGATGCCGATAA,-0.386,-0.565,-0.584,-0.39,-0.811,0.631,0.195,0.889,-0.0812,0.211,3.01,2.44,-0.992,-1.33,-0.196,-0.29,-0.721,-0.161,-0.376,0.177
CCTAGTTGGTCAGGAGGTCACACAGCGGATATGA,4.26,3.54,2.17,3.55,0.887,4.36,3.51,4.15,1.76,3.56,1.92,3.62,0.997,0.401,5.93,4.51,2.55,5.39,3.77,3.81
ATCTCTTGGTAAGACTCAGTTCAGTGAAGAACGC,0.584,0.976,0.839,0.676,1.08,0.0896,-0.159,0.141,0.448,0.216,0.682,0.216,1.42,1.19,1.11,1.12,2.04,0.274,1.84,0.518
CAGCCTAGGTCAGGGCCAGAATAGGAGGAACGTT,1.68,0.905,-0.589,0.734,-1.02,2.04,1.06,0.725,-0.241,0.0702,1.51,1.55,-0.6,-1.51,0.276,0.146,-0.618,0.927,-0.25,3.49
ACTATTAGTTGACTTAGGGCAACCGATACGACGC,0.119,0.0991,-0.0501,0.277,0.41,0.0707,0.995,0.159,0.448,0.379,-0.304,0.722,1.07,1.09,-0.697,0.217,0.409,0.353,0.643,0.958
CCGACTGGGCCAAAGGTTACCATACTCAGTACGA,1.06,1.26,0.13,2,-0.974,5.39,10.7,9.42,9.58,10.6,3.77,5.5,0.219,-0.431,1.31,1.75,-0.189,3.1,0.224,2.22
GCTTACTGGTCAAAGGTTATAGCATGAATAGAAT,2.63,2.93,0.195,2.9,-0.146,4.95,8.22,7.6,6.04,7.95,1.14,3.37,1.09,1.11,0.856,3.18,0.438,4.53,0.553,2.54
AGAATGAGGTTAACATCAGGGAAACAGAATACAT,2.93,2.97,-0.211,2.21,-0.23,4.3,3.36,3.34,1.39,2.46,3.52,3.79,1.84,1.16,1.12,1.43,0.184,2.81,0.181,2.32
AGCGAAAGGTCGACGAGGTGAGTATACACCGTTT,4.18,2.97,-0.376,2.37,-0.286,4.3,3.21,3.62,0.842,2.31,0.519,1.89,0.248,0.154,1.07,2.86,0.276,3.47,-0.0264,3.84
GCAGACAGGTGATACGCAGGTAACTCAGGGTGGC,-0.378,-0.342,-0.563,-0.687,-1.16,-0.129,0.508,-0.512,-0.33,-0.762,-0.192,-0.471,-0.737,-0.846,-0.0293,-0.424,-0.57,0.0928,-0.408,-0.253
